According to PubChem BioAssay (NCATS):
Values joined by “and” are separate entries in the source; they are usually repeats but may differ in a detail not shown here. Identical values can stand only once. Records with an inconclusive call do not appear. Active and inactive are the calls of the source. Calls come from the whole dose curve; as a rule, active = well fitted inhibition curve with a large enough effect; inconclusive = small, poorly fitted or top-dose-only effect; inactive = flat fitted curve, though single readings scatter.

tested on: HaCat; test: Cytotoxic Profiling of Annotated Libraries Using Quantitative High-Throughput Screening (AID 1296008); conditions: Five cell lines viability, CellTiter-Glo ATP luminescence, 48-72 h; max response: hits give low values; note: nearly all actives have a fitted effect of over 60% in size
Outline: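 Cells exposed to compounds for 48 or 72 hr at 37 degrees Celsius. Viability read as ATP-coupled luminescence with CellTiter-Glo after 10 min at room temperature.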
% is set by controls: 0 for no effect and ±100 for the full control effect; potency is the fitted concentration of half-maximal effect.

Row | SMILES | max response | Potency
1 | CC(C)(N)c1ccc(-c2nc3ccccc3nc2-c2ccccc2)cc1 | -35.2% (inactive) and -5.95% (inactive) | 
2 | C=CC1=C(C(=O)O)N2C(=O)[C@@H](NC(=O)C(=NO)c3csc(N)n3)[C@H]2SC1 | 4.35% (inactive) | 
3 | COc1cc(C(C)C)c(Oc2cnc(NC(CO)CO)nc2N)cc1I | -12.7% (inactive) | 
4 | CC(=O)[C@]1(O)Cc2c(O)c3c(c(O)c2[C@@H](O[C@H]2C[C@H](N)[C@@H](O)[C@H](C)O2)C1)C(=O)c1ccccc1C3=O |  | 743 nM (active)
5 | CCOC(=O)N1CCN([N+]([O-])=NOc2ccc([N+](=O)[O-])cc2[N+](=O)[O-])CC1 | 3.57% (inactive) | 
6 | O=C1c2c(O)cccc2[C@@H]([C@@H]2O[C@H](CO)[C@@H](O)[C@H](O)[C@H]2O)c2cc(CO)cc(O)c21 | -8.19% (inactive) | 
7 | COc1cccc2c1C(=O)c1c(O)c3c(c(O)c1C2=O)C[C@@](O)(C(=O)CO)C[C@@H]3O[C@H]1C[C@H](N)[C@@H](O)[C@H](C)O1 |  | 372 nM (active)
8 | Nc1ncn([C@@H]2O[C@H](CO)[C@@H](O)[C@@H]2O)c(=O)n1 | -5.4% (inactive) | 
9 | Cc1cnc(Nc2ccc(CN3CCOCC3)cc2)nc1Nc1cccc(S(=O)(=O)NC(C)(C)C)c1 |  | 2.64 µM (active) and 2.31 µM (active)
10 | CC(=O)OC[C@@H]1O[C@@H](n2ccc(=O)[nH]c2=O)[C@H](OC(C)=O)[C@H]1OC(C)=O | -10.5% (inactive) | 
11 | NC(=O)c1ncn([C@@H]2O[C@H](CO)[C@@H](O)[C@@H]2O)c1O | 4.1% (inactive) | 
